Reference: PubChem BioAssay (NCATS)
Several values for one entry are separate records, joined by “and”; a condition that tells them apart may be missing. Equal entries are not always repeated. Inconclusive results are not listed. Activity calls are given as the source filed them. Unless noted, calls come from the whole dose curve; as a rule, active = well fitted curve in either direction with a large enough effect (not every such curve was filed as active); inconclusive = small, poorly fitted or top-dose-only effect, or another doubt; inactive = flat fitted curve, though single readings scatter.

What was measured:
[1] = AP1 Signaling Pathway (AID 357); conditions: ME-180 (cervical carcinoma) AP-1-bla reporter, EGF-induced, beta-lactamase ratio, 5 h; note: % is set by controls: 0 for no effect and ±100 for the full control effect
In short: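 AP-1-bla ME-180 cells with beta-lactamase reporter under AP-1 response element, stimulated with EC50 EGF; compounds titrated, 5 hours at 37 degrees Celsius. CCF4 read at 460/530 nm ratio; positive and negative modulators judged by AC50.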

[2] = target: Cytochrome P450 1A2 (Homo sapiens) (UniProt P05177); test: p450-cyp1a2 (AID 410; calls by dose curve; note: potency is the fitted concentration of half-maximal effect;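 for activity change, negative = inhibition: -100% = full effect of reference inhibitor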); conditions: recombinant CYP1A2, luciferin-ME demethylation, luminescence; series mostly up to 57 µM
In short: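 20nM CYP1A2 with 100uM Luciferin-ME (at Km) in 100mM KPO4; compound preincubated 10 min, NADPH regeneration added, 60 min at room temperature. Luciferin quantified by luminescence after detection reagent; normalized to 57 uM furafylline.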

[3] = NFAT Signaling Pathway (AID 444); conditions: Jurkat NFAT-bla M1, carbachol, beta-lactamase ratio, 5 h;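 note: carbachol stimulus at about its EC50 of 1 µM final; % is set by controls: 0 for no effect and ±100 for the full control effect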
In short: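 Read-out: CCF4 FRET ratio (460 nm/530 nm) after 1 h RT dye loading, used for %activity and AC50 from titration series. Cells: Jurkat NFAT-β-lactamase/M1 line, treated with compound plus 1 uM carbachol for 5 h, 37 °C.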

[4] = target: Lysosomal acid glucosylceramidase (Homo sapiens) (UniProt P04062); test: Glucocerebrosidase-p2 (AID 348; in the data active = potency below about 10 µM; note: potency is the fitted concentration of half-maximal effect); conditions: purified GBA, blue fluorogenic substrate, 40 min
In short: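 Compounds titrated from 0.6 nM upwards against 0.2 nM enzyme in pH 5.9 citric acid/KH2PO4, taurocholate, tween-20; blue fluorogenic substrate 80 uM, 40 min room temperature, stopped and read Ex 365/Em 440 for AC50.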

[5] = Cell Viability - BJ (AID 421; calls by dose curve;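 note: potency is the fitted concentration of half-maximal effect; cells exposed to compound for 40 hours at 37 °C before readout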); conditions: BJ fibroblast viability, qHTS
In short: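 Normal human BJ foreskin fibroblasts, 1500/well in complete medium, treated 40 hr at 37 °C. Cellular ATP by CellTiter-Glo luminescence; normalized to DMSO and 100 uM tamoxifen, AC50 from Hill fit.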

[6] = Cell Viability - Jurkat (AID 426;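 active = dose-dependent loss of cell ATP signal giving a full or clear fitted curve, ranked by lower potency value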; note: potency is the fitted concentration of half-maximal effect); conditions: qHTS
In short: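 Jurkat (Clone E6-1) cells, 5000/well in complete medium, exposed to compounds for 40 hr at 37C; intracellular ATP measured by CellTiter-Glo luminescence after 20 min at room temperature. AC50 from Hill fits.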

[7] = Cell Viability - Hek293 (AID 427;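 active = compounds whose dose-response curve shows a full or clear partial loss of cell viability, called from curve shape rather than a numeric limit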;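 note: potency is the fitted concentration of half-maximal effect; cells exposed to compound for 40 hours at 37 °C before reading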); conditions: qHTS
In short: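 HEK293 cells in complete medium were exposed to compound for 40 hr at 37 °C, then cellular ATP was read by CellTiter-Glo luminescence. Data were normalized to DMSO (basal) and 100 uM tamoxifen (100% inhibition), and AC50 came from Hill fits.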

[8] = Cell Viability - HepG2 (AID 433; calls by dose curve;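 note: potency is the fitted concentration of half-maximal effect; potency for ATP loss meaning cytotoxicity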); conditions: qHTS
In short: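 HepG2 cells, 1500 per well, treated 40 hr at 37 °C in complete medium; viability from intracellular ATP by CellTiter-Glo luminescence. Normalized to DMSO and 100 uM tamoxifen; AC50 from Hill fit of qHTS concentration-response.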

[9] = Cell Viability - MRC5 (AID 434; calls by dose curve;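 note: potency is the fitted concentration of half-maximal effect; potency reflects cytotoxicity seen as loss of intracellular ATP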); conditions: MRC5 lung fibroblast viability, qHTS
In short: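 qHTS cytotoxicity in human lung fibroblast MRC5 cells; 40 hr treatment, 37 °C; cellular ATP by luciferase luminescence; DMSO = 0%, 100 uM tamoxifen = 100% inhibition; Hill-fit AC50.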

[10] = Cell Viability - SK-N-SH (AID 435; calls by dose curve;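 note: potency is the fitted concentration of half-maximal effect; compound exposure lasted 40 h at 37 °C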); conditions: SK-N-SH neuroblastoma cell viability qHTS
In short: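 SK-N-SH neuroblastoma cells (1500/well) treated 40 h at 37 °C in complete medium; viability read as cellular ATP by CellTiter-Glo luminescence. Normalized to DMSO and 100 uM tamoxifen; AC50 from Hill fits of qHTS concentration-response.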

Chain of Cytochrome P450 1A2 (Homo sapiens) (P05177 whole entry, looked up): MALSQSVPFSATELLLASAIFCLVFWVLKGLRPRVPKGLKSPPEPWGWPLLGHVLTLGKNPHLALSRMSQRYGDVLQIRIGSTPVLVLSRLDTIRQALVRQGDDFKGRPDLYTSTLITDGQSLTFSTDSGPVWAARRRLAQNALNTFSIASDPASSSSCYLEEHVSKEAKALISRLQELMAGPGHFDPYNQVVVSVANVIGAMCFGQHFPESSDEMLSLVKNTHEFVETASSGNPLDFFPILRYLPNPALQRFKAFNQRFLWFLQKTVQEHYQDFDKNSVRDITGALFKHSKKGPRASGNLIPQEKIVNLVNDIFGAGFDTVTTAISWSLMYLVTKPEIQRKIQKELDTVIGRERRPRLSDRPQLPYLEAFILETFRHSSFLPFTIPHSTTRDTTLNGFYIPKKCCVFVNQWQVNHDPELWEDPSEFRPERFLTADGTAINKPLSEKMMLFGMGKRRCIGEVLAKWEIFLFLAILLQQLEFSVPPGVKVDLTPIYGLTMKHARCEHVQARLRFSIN
Chain of Lysosomal acid glucosylceramidase (Homo sapiens) (P04062 whole entry, looked up): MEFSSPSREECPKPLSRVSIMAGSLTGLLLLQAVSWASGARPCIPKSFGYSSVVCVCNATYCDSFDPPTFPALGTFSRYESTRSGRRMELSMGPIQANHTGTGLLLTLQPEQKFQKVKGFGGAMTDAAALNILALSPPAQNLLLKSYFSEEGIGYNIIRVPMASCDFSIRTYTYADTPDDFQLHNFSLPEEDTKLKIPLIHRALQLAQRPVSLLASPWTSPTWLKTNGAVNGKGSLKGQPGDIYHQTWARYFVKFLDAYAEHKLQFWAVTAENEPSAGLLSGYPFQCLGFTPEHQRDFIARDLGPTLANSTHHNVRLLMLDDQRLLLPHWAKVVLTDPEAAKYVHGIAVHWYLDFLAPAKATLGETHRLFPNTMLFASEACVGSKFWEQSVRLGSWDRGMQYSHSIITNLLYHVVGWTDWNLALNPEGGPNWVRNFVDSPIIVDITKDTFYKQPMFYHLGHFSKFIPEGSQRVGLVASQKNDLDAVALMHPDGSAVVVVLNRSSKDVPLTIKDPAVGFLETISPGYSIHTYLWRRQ

CC(=O)OC(C)C[N+](C)(C)C (stereo not given)
inactive: activity change, negative = inhibition ([1]; at 17.2 µM (top of the series)) 11.1%

Cc1nc2ccccn2c(=O)c1CCN1CCC(C(=O)c2ccc(F)cc2)CC1
inactive: activity change, negative = inhibition ([1]; at 17.2 µM (top of the series)) -5.86% | activity change, negative = inhibition ([1]; at 38 µM (top of the series)) 5.6% | Potency [2]

C[n+]1cc2c3c(ccc2c2ccc4cc5c(cc4c21)OCO5)OCO3
active: activity change, negative = inhibition ([1]; at 17.2 µM (top of the series)) -119% | activity change, negative = inhibition ([1]; at 38 µM (top of the series)) -111% | Potency [2] 3.98 µM and 10 µM | activity change, negative = inhibition ([3]; at 38 µM (top of the series)) -48.1%

CCCOc1ccccc1-c1nc2n[nH]nc2c(=O)[nH]1
inactive: activity change, negative = inhibition ([1]; at 17.2 µM (top of the series)) -18.5% | activity change, negative = inhibition ([1]; at 38 µM (top of the series)) -7.91% | activity change, negative = inhibition ([3]; at 17.2 µM (top of the series)) 14.8% | activity change, negative = inhibition ([3]; at 38 µM (top of the series)) 2.4%
active: Potency [2] 5.01 µM and 3.98 µM

C(=C\c1ccccc1)/CN1CCN(C(c2ccccc2)c2ccccc2)CC1
inactive: activity change, negative = inhibition ([1]; at 17.2 µM (top of the series)) -4.86%

O=C(O)CP(=O)(O)O
inactive: Potency [4] > 11.4 µM | activity change, negative = inhibition ([1]; at 7.69 µM (top of the series)) 0.401% | activity change, negative = inhibition ([1]; at 38 µM (top of the series)) 7.05% | Potency [2] | activity change, negative = inhibition ([3]; at 7.69 µM (top of the series)) -1.52% | activity change, negative = inhibition ([3]; at 38 µM (top of the series)) 3.66%

CCN(CC)CCOCCOC(=O)C1(c2ccccc2)CCCC1
inactive: activity change, negative = inhibition ([1]; at 17.2 µM (top of the series)) -7.4% | activity change, negative = inhibition ([1]; at 38 µM (top of the series)) 16.3%
active: Potency [2] 12.6 µM

CCCN(CCC)CCc1cccc2c1CC(=O)N2
inactive: activity change, negative = inhibition ([1]; at 38 µM (top of the series)) 3.44% | Potency [2]

CCO/C([O-])=N/c1c[n+](N2CCOCC2)no1
inactive: activity change, negative = inhibition ([1]; at 17.2 µM (top of the series)) -2.58% and 9.89% | activity change, negative = inhibition ([1]; at 38 µM (top of the series)) 19.4% | Potency [2] | activity change, negative = inhibition ([3]; at 17.2 µM (top of the series)) -13.9% and -20.6% | activity change, negative = inhibition ([3]; at 38 µM (top of the series)) -9.67%

NC(=O)N1c2ccccc2C=Cc2ccccc21
inactive: activity change, negative = inhibition ([1]; at 17.2 µM (top of the series)) -5.62% and 13.4% | Potency [2] | Potency [5] > 92 µM | Potency [6] > 92 µM | Potency [7] > 92 µM | Potency [8] > 92 µM | Potency [9] > 92 µM | Potency [10] > 92 µM | activity change, negative = inhibition ([3]; at 17.2 µM (top of the series)) 3.6% | activity change, negative = inhibition ([3]; at 38 µM (top of the series)) 3.87%

NC(N)=NC(=O)Cc1c(Cl)cccc1Cl
inactive: activity change, negative = inhibition ([1]; at 17.2 µM (top of the series)) 3.24% | activity change, negative = inhibition ([1]; at 38 µM (top of the series)) 6.16% | Potency [2] | activity change, negative = inhibition ([3]; at 17.2 µM (top of the series)) 3.14% | activity change, negative = inhibition ([3]; at 38 µM (top of the series)) 2.06%

Brc1c(NC2=NCCN2)ccc2nccnc12
inactive: activity change, negative = inhibition ([1]; at 17.2 µM (top of the series)) -0.374% | activity change, negative = inhibition ([1]; at 38 µM (top of the series)) 6.19% | Potency [2] | activity change, negative = inhibition ([3]; at 17.2 µM (top of the series)) 15.8% | activity change, negative = inhibition ([3]; at 38 µM (top of the series)) 1.97%

Cc1ccc(S(=O)(=O)NC(=O)NN2CCCCCC2)cc1
inactive: activity change, negative = inhibition ([1]; at 17.2 µM (top of the series)) -5.47% and 3% | activity change, negative = inhibition ([1]; at 38 µM (top of the series)) 4.52% | activity change, negative = inhibition ([3]; at 17.2 µM (top of the series)) -5.82% and -2.02% | activity change, negative = inhibition ([3]; at 38 µM (top of the series)) -9.25%

CN=C(NC#N)NCCSCc1nc[nH]c1C
inactive: activity change, negative = inhibition ([1]; at 38 µM (top of the series)) -4.97% | Potency [2] | Potency [5] > 92 µM | Potency [6] > 92 µM | Potency [7] > 92 µM | Potency [8] > 92 µM | Potency [9] > 92 µM | Potency [10] > 92 µM | activity change, negative = inhibition ([3]; at 38 µM (top of the series)) 6.95%

C[N+](C)(C)CCCCCCCCCC[N+](C)(C)C
inactive: activity change, negative = inhibition ([1]; at 17.2 µM (top of the series)) 5.88% and 0.653% | activity change, negative = inhibition ([1]; at 38 µM (top of the series)) 6.36% | Potency [2] | activity change, negative = inhibition ([3]; at 17.2 µM (top of the series)) -20.5% and -5.13% | activity change, negative = inhibition ([3]; at 38 µM (top of the series)) -4.26%

c1cc(CN2CCCCC2)cc(OCCCNc2nc3ccccc3s2)c1
active: Potency [2] 15.8 µM and 31.6 µM
inactive: activity change, negative = inhibition ([1]; at 38 µM (top of the series)) 6.03%

O=C(CCNNC(=O)c1ccncc1)NCc1ccccc1
inactive: activity change, negative = inhibition ([1]; at 17.2 µM (top of the series)) -5.47% and 0.412% | activity change, negative = inhibition ([1]; at 38 µM (top of the series)) 1.11% | activity change, negative = inhibition ([3]; at 17.2 µM (top of the series)) -23.8% and -5.87% | activity change, negative = inhibition ([3]; at 38 µM (top of the series)) 4.78%
active: Potency [2] 31.6 µM and 12.6 µM

CC(C)[N+](C)(CCOC(=O)C1c2ccccc2Oc2ccccc21)C(C)C
active: activity change, negative = inhibition ([3]; at 17.2 µM (top of the series)) -48.1% and -94.6% | activity change, negative = inhibition ([3]; at 38 µM (top of the series)) -63%
inactive: activity change, negative = inhibition ([1]; at 17.2 µM (top of the series)) 12.1% and 5.76% | activity change, negative = inhibition ([1]; at 38 µM (top of the series)) 3.91%

O=C(O)CN(CCOCCOCCN(CC(=O)O)CC(=O)O)CC(=O)O
inactive: activity change, negative = inhibition ([1]; at 38 µM (top of the series)) 4.77% | Potency [2] | activity change, negative = inhibition ([3]; at 38 µM (top of the series)) 0.822%

C[N+](C)(C)CCOC(=O)CCC(=O)OCC[N+](C)(C)C
inactive: activity change, negative = inhibition ([1]; at 38 µM (top of the series)) -1.57% | Potency [2] | activity change, negative = inhibition ([3]; at 38 µM (top of the series)) 1.62%

O=C1CC2(CCCC2)CC(=O)N1CCCCN1CCN(c2ncccn2)CC1
inactive: activity change, negative = inhibition ([1]; at 17.2 µM (top of the series)) -0.287% | activity change, negative = inhibition ([1]; at 38 µM (top of the series)) -2.42% | activity change, negative = inhibition ([3]; at 17.2 µM (top of the series)) -9.19%

CCN1CCc2nc(N)oc2CC1
inactive: activity change, negative = inhibition ([1]; at 38 µM (top of the series)) 9.25% | Potency [2] | activity change, negative = inhibition ([3]; at 38 µM (top of the series)) -7.89%

CCN(CC)CC(=O)Nc1c(C)cccc1C
inactive: activity change, negative = inhibition ([1]; at 17.2 µM (top of the series)) 8.06% and 2.56% and 5.37% | activity change, negative = inhibition ([1]; at 38 µM (top of the series)) 19.9% | activity change, negative = inhibition ([3]; at 17.2 µM (top of the series)) -9.77% and 9.98% and -29.3% | activity change, negative = inhibition ([3]; at 38 µM (top of the series)) 0.823%
